# Bioassay records (PubChem)
# USP2a block: qHTS Assay for Inhibitors of Ubiquitin-specific Protease USP2a Using CHOP2 as the Reporter; Ubiquitin carboxyl-terminal hydrolase 2 (Homo sapiens), O75604; USP2 core, Ub-CHOP2 coupled fluorogenic reporter, 485/531; Potency, µM (titrated, usually from 38.3 µM), actives largely listed as inhibitors; 330,000 compounds, 0.01% hits
# Target sequence (O75604 whole entry, looked up): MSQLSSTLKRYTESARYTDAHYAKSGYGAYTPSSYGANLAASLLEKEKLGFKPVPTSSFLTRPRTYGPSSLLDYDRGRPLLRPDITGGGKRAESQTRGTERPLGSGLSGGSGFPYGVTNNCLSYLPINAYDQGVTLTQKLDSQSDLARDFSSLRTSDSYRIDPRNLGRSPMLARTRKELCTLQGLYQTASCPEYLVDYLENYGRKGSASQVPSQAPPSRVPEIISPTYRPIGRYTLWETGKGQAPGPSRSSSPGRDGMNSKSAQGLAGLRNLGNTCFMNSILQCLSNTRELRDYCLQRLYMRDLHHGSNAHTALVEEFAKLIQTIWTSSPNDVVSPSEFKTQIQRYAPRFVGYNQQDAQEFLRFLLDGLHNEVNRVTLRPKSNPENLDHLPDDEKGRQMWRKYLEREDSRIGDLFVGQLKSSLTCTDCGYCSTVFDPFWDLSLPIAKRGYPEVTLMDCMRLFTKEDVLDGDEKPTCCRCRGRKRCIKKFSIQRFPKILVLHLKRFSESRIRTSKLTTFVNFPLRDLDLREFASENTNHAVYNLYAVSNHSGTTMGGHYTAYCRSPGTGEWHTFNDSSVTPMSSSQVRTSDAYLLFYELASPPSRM
#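 Deubiquitinase activity read as fluorescence (485/531 nm) after Ub-CHOP2 cleavage activates the enterokinase reporter on its substrate; USP2 core 10nM, Ub-CHOP2 and substrate 25nM each, 30min compound preincubation then 60min RT; data normalized to NEM, curves fitted.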
# USP1 inh: Inhibitors of USP1/UAF1: Primary Screen. recombinant USP1/UAF1, Ub-Rhodamine cleavage fluorescence. Potency, µM (highest dose often 57.1 µM), usual class: inhibitors. 390,000 compounds, 0.23% hits; also: nearly all actives have a fitted effect of over 60% in size
#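 In this screen, compounds sit with the deubiquitinase complex (1nM) for 15 min at room temperature before Ub-Rho is added at 150nM final. Fluorescence rise is then followed for 6 reads every 60 seconds.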
# S2 tox: Viability Counterscreen for Primary qHTS for Inhibitors of ATXN expression; S2 cells (HEK-293 line with an ATXN2-luciferase reporter) viability, CellTiter-Fluor protease fluorescence, 24 h; Potency, µM (highest dose often 56.7 µM), usual class: cytotoxic; 400,000 compounds, 0.49% hits; also: nearly all actives have a fitted effect of over 40% in size
# IL-1B inflam inh: qHTS for Inhibitors of Inflammasome Signaling: IL-1-beta AlphaLISA Primary Screen; THP-1 LPS/ATP IL-1B secretion, AlphaLISA, 16 h; hits give low values; 360,000 compounds, 4.7% hits; activity change, % at 57.5 µM; in the data active = activity change below about -50%; inconclusive = mostly about -30% to -49%
#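 THP-1 cells pretreated 1 hr with compounds (up to 57.5 uM final), then stimulated with LPS (250 ng/mL final) plus ATP (1.25 mM final); secreted IL-1B measured by AlphaLISA after 16 hr, decreased signal indicating inhibition.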
# ATXN2 expr inh: Primary qHTS for Inhibitors of ATXN expression | 360,000 compounds, 0.72% hits | HEK-293 ATXN2-luciferase reporter, luminescence, 24 h | Potency, µM (highest dose often 57 µM), most hits filed as inhibitors | AID 1745845, 2022; also: nearly all actives have a fitted effect of over 55% in size
#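 ATXN2-luciferase reporter cells (luciferase flanked by upstream and downstream ATXN2 gene portions) were treated 24 h at 37 °C with compounds at up to 57 uM. SteadyGlo luminescence gave expression; GF-AFC fluorescence gave viability.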
# Hits are given with their value; . = inactive; ? = inconclusive; / = no result shown; [ ] = dose if it differs, or a comment. A selection: hits, their analogues and other compounds. The true share with any hit is near 4.8%. Unless noted, calls follow the shape of the dose curve; as a rule, active = well fitted curve in the direction sought with a large enough effect; inconclusive = small, poorly fitted or top-dose-only effect, or another doubt; inactive = no such curve, though single readings can be large; an effect the other way counts as inactive or inconclusive.
SMILES,USP2a block,USP1 inh,S2 tox,IL-1B inflam inh,ATXN2 expr inh
CCN(CC)CCNC1=NCCn2c1cc1cc(OC)ccc12,.,.,.,-76.4,?
NC(=O)c1ccc(-c2nc(-c3ccc4c(c3)OCO4)c(-c3ccccn3)[nH]2)cc1,/,/,/,/,.
CCOCC(=O)Nc1ccc([N+](=O)[O-])cc1OC,.,.,.,-62,.[11.3 µM]
CCc1cccc(C)c1NC(=O)Nc1ccc2c(c1)OCO2,.,.,.,.,.
CC(C)c1nnc(NC(=O)CCS(=O)(=O)c2nc(-c3cccs3)cc(C(F)(F)F)n2)s1,.,.,?,-110,.
CC1CCc2[nH]c3ccc(C(=O)NCC4CCCO4)cc3c2C1 (centres undefined),.,.,.,-51,.
CC(C)=CC(=O)OCC(=O)Nc1ccc(SC(F)F)cc1,.,.,.,.,.
COc1ccccc1/C=N/Nc1cc(N(C)C)nc(N(C)C)n1,.,.,.,-153,.
Cc1ccc(C(=O)Nc2cccc(O)c2)cc1S(=O)(=O)N1CCCCCC1,.,.,?,-57,.
NC(=O)c1ccccc1NC(=O)C1CCCO1 (centres undefined),.,.,.,.,.
S=C(Nc1ccc(Cl)cc1)c1nc2ccccc2s1,.,.,.,.,.
O=C(CNC(=O)N1CC(=O)Nc2ccccc21)NCCc1c[nH]c2ccccc12,.,.,.,.,.
CCNc1nc(N)c(C(=O)C23CC4CC(CC(C4)C2)C3)s1,.,.,/,.,/
CCc1nnc(SCc2nc(-c3cccc(Cl)c3)oc2C)c2cc3sc(C)cc3n12,/,.,/,/,/
O=c1[nH]c2c(s1)C=Nc1ccccc1N2,?,28µM,.,.,.
N#C/C(=C\c1ccc(N2CCOCC2)c([N+](=O)[O-])c1)c1nc2ccccc2[nH]1,.,.,.,-104,.
CCCCOc1ccc2c(c1)C(=O)c1cc(O)ccc1-2,.,.,.,-100.8,.
Cc1ccc(NCc2ccccc2O)cc1C,.,.,?,.,.
CCCCCCCN(c1ccccc1)[C@@H]1C[C@H]2CCCC(=O)N3CC[C@@H](C1)[C@@H]23,/,?,/,-108,?
O=C1/C(=C\c2cccs2)N=C(c2cccs2)N1Nc1ccccc1,.,?,.,-61,.
CC(C(=O)Nc1ccc([N+](=O)[O-])cc1)N1CCN(C/C=C/c2ccccc2)CC1 (centres undefined),.,.,.,-77.2,.
CCCCC[C@]12Cc3ccccc3C(O1)C1=C(CC(C)(C)CC1=O)O2,.[7.66 µM],/,/,/,/
O=[N+]([O-])c1ccccc1-c1cc(-c2cc(Cl)ccc2O)n[nH]1,.,.,?,-101,.
CCOC(=O)c1ccc(NC(=O)CCc2nc(-c3ccc(C)cc3)no2)cc1,.,.,.,-69,.
CC(=O)Oc1ccc(N2C(=O)C3C(C2=O)C(C(=O)c2ccc(Cl)cc2)N2CCCC32)cc1 (centres undefined),.,22µM,.,-101,?
SMILES,USP2a block,USP1 inh,S2 tox,IL-1B inflam inh,ATXN2 expr inh
COC(=O)C[C@H]1C=C[C@H](NC(=O)c2ccccn2)[C@@H](CO)O1,/,/,/,.,/
NC(=O)/C=C\c1cn(-c2ccccc2)nc1-c1ccc2c(c1)OCCO2,.,.,?,-60,.
COC(=O)c1c(N)n(-c2ccc(N3CCOCC3)cc2)c2nc3ccccc3nc12,.,/,/,/,/
COc1cccc(CN2CCC(c3nnc(SCC4CCCO4)n3C)CC2)c1O (centres undefined),/,/,.,/,/
CN(CC(=O)NCCc1ccc(F)cc1)Cc1ccc(Br)cc1,.,.,.,-59.4,.
Cc1ccc2nc(NC(=O)C3CCN(S(=O)(=O)c4cc([N+](=O)[O-])ccc4Cl)CC3)sc2c1,.,.,?,?,.
CC1CC(C)CN(C(=O)/C=C/c2ccc([N+](=O)[O-])s2)C1 (centres undefined),.,.,?,?,/
O=C(Nc1ccccc1OCc1cc(=O)n2ccccc2n1)c1ccccc1F,/,.,/,/,/
O=C(CCC1CCCC1)Nc1cc(Cl)ccc1N1CCOCC1,.,.,.,-57,.
O=C(COc1ccc(Cl)cc1)Nc1cccc(S(=O)(=O)NC2=NCCCCC2)c1,.,.,?,.,.
O=Nc1c(O)[nH]c2ccc(F)cc12,.,.,.,-88,.
O=S(=O)(c1ccc(Cl)c(Cl)c1)c1snnc1-c1ccccc1,.,?,13µM,-116,28µM
CC(=O)c1cccc(NC(=O)Cn2nc(C(F)(F)F)c3c2CCC3)c1,/,.,.,/,.
CC(=NNC(=S)N1CCN(C2CCCCCC2)CC1)c1ccccn1,/,.,1.2µM,-98,.
COc1cccc(-c2nc(CS(=O)(=O)CC(=O)NCc3ccc(C)cc3)c(C)o2)c1,/,.,/,/,/
COc1cc(CN(C)C(=O)C2CCN(S(=O)(=O)c3cccs3)CC2)ccc1OC(F)F,/,.,.,.,.
O=C(NC1CCN(Cc2ccccc2)CC1)c1ccc2c(c1)[nH]c(=O)n2Cc1ccc(F)cc1,.,.,.,-76.9,.
CCC[C@H](CN[C@@H](CNC)[C@H](C)O)NCCc1ccc(OC)cc1,.,.,.,.,.
Cc1ccc2nc(NC(=O)c3ccccn3)sc2c1,.,.,?,-102,?
CCN1/C(=C/c2ccc3cc(C)ccc3[n+]2CC)Sc2cc(C)c(C)cc21,.,?,?,-98,?
COc1cccc(-c2cnc(C(O)c3ccc(OC)c(F)c3)[nH]2)c1 (centres undefined),/,/,.,.,.
CC1(C)C(C=C(Cl)Cl)C1C(=O)Nc1ccc([N+](=O)[O-])cc1 (centres undefined),.,.,.,-99,?
NC(=O)/C=C\C(=O)Nc1cccc(C(F)(F)F)c1,.,.,.,-105,.
COc1cccc(N2CC(C(=O)Nc3c(C(N)=O)oc4ccccc34)CC2=O)c1 (centres undefined),.,.,.,.,.
Cc1onc(-c2ccccc2)c1C(=O)Cl,/,/,.,/,.
SMILES,USP2a block,USP1 inh,S2 tox,IL-1B inflam inh,ATXN2 expr inh
COc1ccc(/C=C/C(=O)C2(O)CCCCC2)cc1OC,.,.,.,-91.4,.
CC(C)(O)C#Cc1ccc(C(=O)Nc2ccc3c(c2)OCO3)s1,.,.,.,-52.5,.
COc1cccc(-c2ccnc(-n3ncc(C(=O)NCC4(N5CCCCC5)CCCC4)c3C)n2)c1,/,/,.,/,/
COc1ccc(S(=O)(=O)N(C)C[C@@H]2Oc3cc(C#CC4CCCCC4)ccc3S(=O)(=O)N([C@@H](C)CO)C[C@@H]2C)cc1,/,?,?,-52,.
O=C(Nc1nc(-c2ccc(Cl)s2)cs1)c1cccs1,.,?,.,-83.6,.
COc1ccc(C(=O)Nc2nc3c(s2)Cc2c(Br)ccc(OC)c2-3)cc1OC,/,.,.,/,.
